Only a selection was taken, and the strongest signals are over-represented in it overall.
How the values were obtained:
Experiment in all cases: glycan array binding signal (z-score within array); higher = stronger binding
Conditions in all cases: glycan notation: IUPAC condensed, linker removed
[1] = molecular target: Fuc(a1-2)Gal(b1-4)GlcNAc(b1-3)Gal(b1-4)GlcNAc(b1-3)Gal(b1-4)GlcNAc
In short: (§1)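 Negative Z-scores can be read as non-binding. The Z-score is calculated within each array and then averaged across arrays of one protein sequence at different concentrations or buffers and across linkers. Arrays, 3228 in all, were curated from the Consortium for Functional Glycomics database and kept only where the protein sequence was available.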

[2] = molecular target: Fuc(a1-2)Gal6S(b1-4)GlcNAc
In short: as §1

[3] = molecular target: Fuc(a1-3)[Gal3S(b1-4)]Glc6S
In short: as §1

[4] = molecular target: Fuc(a1-3)[Gal3S(b1-4)]GlcNAc6S
In short: as §1

[5] = molecular target: Fuc(a1-3)[GalNAc(b1-4)]GlcNAc
In short: as §1

[6] = molecular target: Gal(b1-4)GlcNAc(b1-3)[Gal(b1-4)GlcNAc(b1-6)]GalNAc
In short: as §1

[7] = molecular target: Gal3S(b1-3)[Fuc(a1-4)]GlcNAc
In short: as §1

[8] = molecular target: Gal3S(b1-4)Glc
In short: as §1

[9] = molecular target: Gal3S6S(b1-4)GlcNAc6S
In short: as §1

[10] = molecular target: GalNAc(b1-3)Gal
In short: as §1

[11] = molecular target: GlcNAc(b1-4)Gal(b1-4)GlcNAc
In short: as §1

[12] = molecular target: Neu5Ac(a2-3)Gal(b1-4)[Fuc(a1-3)]GlcNAc6S
In short: as §1

[13] = molecular target: Neu5Ac(a2-3)[GalNAc(b1-4)]Gal(b1-4)GlcNAc
In short: as §1

[14] = molecular target: Neu5Ac(a2-6)Gal(b1-4)Glc
In short: as §1

[15] = molecular target: Neu5Ac(a2-6)Gal(b1-4)GlcNAc(b1-3)Gal(b1-4)[Fuc(a1-3)]GlcNAc(b1-3)Gal(b1-4)[Fuc(a1-3)]GlcNAc
In short: as §1

[16] = molecular target: Neu5Ac(a2-8)Neu5Ac(a2-8)Neu5Ac
In short: as §1

[17] = molecular target: Neu5Ac(a2-8)Neu5Ac(a2-8)Neu5Ac(a2-3)[GalNAc(b1-4)]Gal(b1-4)Glc
In short: as §1

[18] = molecular target: Neu5Ac(b2-6)GalNAc
In short: as §1

[19] = molecular target: Fuc(a1-2)[GalNAc(a1-3)]Gal
In short: as §1

[20] = molecular target: Gal(a1-3)[Gal(a1-4)]Gal(b1-4)GlcNAc
In short: as §1

[21] = molecular target: Gal(b1-4)GalNAc(a1-3)[Fuc(a1-2)]Gal(b1-4)GlcNAc
In short: as §1

[22] = molecular target: Gal3S(b1-3)GalNAc
In short: as §1

[23] = molecular target: Gal3S(b1-4)GlcNAc
In short: as §1

[24] = molecular target: Gal4S(b1-4)GlcNAc
In short: as §1

[25] = molecular target: GlcNAc(b1-4)GlcNAc(b1-4)GlcNAc
In short: as §1

[26] = molecular target: Man(a1-2)Man(a1-6)[Man(a1-3)]Man(a1-6)[Man(a1-2)Man(a1-2)Man(a1-3)]Man(b1-4)GlcNAc(b1-4)GlcNAc
In short: as §1

[27] = molecular target: Neu5Ac(a2-8)Neu5Ac(a2-3)[GalNAc(b1-4)]Gal(b1-4)Glc
In short: as §1

[28] = molecular target: Neu5Ac(a2-8)Neu5Ac(a2-8)Neu5Ac(a2-3)Gal(b1-4)Glc
In short: as §1

[29] = molecular target: Neu5Gc(a2-3)Gal(b1-4)Glc
In short: as §1

[30] = molecular target: GlcNAc(b1-3)Man
In short: as §1

[31] = molecular target: Man(a1-2)Man(a1-3)Man
In short: as §1

[32] = molecular target: Man(a1-3)[Man(a1-6)]Man(a1-6)[Man(a1-2)Man(a1-3)]Man(b1-4)GlcNAc(b1-4)GlcNAc
In short: as §1

[33] = molecular target: Man(a1-3)[Man(a1-6)]Man(a1-6)[Man(a1-3)]Man
In short: as §1

[34] = molecular target: Man(a1-3)[Man(a1-6)]Man(b1-4)GlcNAc(b1-4)GlcNAc
In short: as §1

[35] = molecular target: Man(a1-3)[Man(a1-6)]Man(b1-4)GlcNAc(b1-4)[Fuc(a1-6)]GlcNAc
In short: as §1

[36] = molecular target: Neu5Ac(a2-3)Gal(b1-4)GlcNAc(b1-2)[Neu5Ac(a2-3)Gal(b1-4)GlcNAc(b1-6)]Man(a1-6)[Neu5Ac(a2-3)Gal(b1-4)GlcNAc(b1-2)Man(a1-3)]Man(b1-4)GlcNAc(b1-4)GlcNAc
In short: as §1

[37] = molecular target: Neu5Ac(a2-3)Gal(b1-4)GlcNAc(b1-3)Gal
In short: as §1

[38] = molecular target: Neu5Ac(a2-3)Gal(b1-4)GlcNAc6S
In short: as §1

[39] = molecular target: Neu5Ac(a2-6)Gal(b1-4)GlcNAc(b1-2)Man(a1-6)[GlcNAc(b1-2)Man(a1-3)]Man(b1-4)GlcNAc(b1-4)GlcNAc
In short: as §1

[40] = molecular target: Neu5Ac9Ac(a2-3)Gal(b1-3)GlcNAc
In short: as §1

[41] = molecular target: Neu5Gc(a2-3)Gal(b1-4)GlcNAc
In short: as §1

B1: L-Selectin (Mus musculus), P18337 (protein)
chain: MVFPWRCEGTYWGSRNILKLWVWTLLCCDFLIHHGTHCWTYHYSEKPMNWENARKFCKQNYTDLVAIQNKREIEYLENTLPKSPYYYWIGIRKIGKMWTWVGTNKTLTKEAENWGAGEPNNKKSKEDCVEIYIKRERDSGKWNDDACHKRKAALCYTASCQPGSCNGRGECVETINNHTCICDAGYYGPQCQYVVQCEPLEAPELGTMDCIHPLGNFSFQSKCAFNCSEGRELLGTAETQCGASGNWSSPEPICQVVQCEPLEAPELGTMDCIHPLGNFSFQSKCAFNCSEGRELLGTAETQCGASGNWSSPEPICQETNRSFSKIKEGDYNPLFIPVAVMVTAFSGLAFLIWLARRLKKGKKSQERMDDPY
- glycan array binding signal (z-score) [1]: -0.485
- glycan array binding signal (z-score) [2]: -0.072
- glycan array binding signal (z-score) [3]: 3.99
- glycan array binding signal (z-score) [4]: 4.9
- glycan array binding signal (z-score) [5]: -0.454
- glycan array binding signal (z-score) [6]: -0.393
- glycan array binding signal (z-score) [7]: 3.61
- glycan array binding signal (z-score) [8]: 0.558
- glycan array binding signal (z-score) [9]: 4.38
- glycan array binding signal (z-score) [10]: -0.436
- glycan array binding signal (z-score) [11]: -0.044
- glycan array binding signal (z-score) [12]: 8.82
- glycan array binding signal (z-score) [13]: -0.282
- glycan array binding signal (z-score) [14]: -0.214
- glycan array binding signal (z-score) [15]: -0.252
- glycan array binding signal (z-score) [16]: -0.493
- glycan array binding signal (z-score) [17]: -0.235
- glycan array binding signal (z-score) [18]: -0.495

B2: RegIIIgamma (Mus musculus), O09049 (protein)
chain: MLPRITITIMSWMLLSCLMLLSQVQGEVAKKDAPSSRSSCPKGSRAYGSYCYALFSVSKNWYDADMACQKRPSGHLVSVLSGAEASFLSSMIKSSGNSGQYVWIGLHDPTLGYEPNRGGWEWSNADVMNYINWETNPSSSSGNHCGTLSRASGFLKWRENYCNLELPYVCKFKA
- glycan array binding signal (z-score) [1]: 0.632
- glycan array binding signal (z-score) [19]: -0.258
- glycan array binding signal (z-score) [20]: 0.491
- glycan array binding signal (z-score) [21]: -0.228
- glycan array binding signal (z-score) [22]: -0.134
- glycan array binding signal (z-score) [23]: -0.128
- glycan array binding signal (z-score) [24]: 1.17
- glycan array binding signal (z-score) [25]: -0.185
- glycan array binding signal (z-score) [26]: -0.06
- glycan array binding signal (z-score) [27]: -0.133
- glycan array binding signal (z-score) [28]: -0.163
- glycan array binding signal (z-score) [29]: -0.148

B3: RVL (Remusatia vivipara), B5LYJ9 (protein)
chain: MAKLLLFLLPAILGLLVPRSAVALGTNYLLSGQTLDTEGHLKNGDFDLVMQDDCNLVLYNGNWQSNTANNGRDCKLTLTDYGELVIKNGDGSTVWKSGAQSVKGNYAAVVHPDGRLVVLGPSVFKIDPWVRGLNSLRFRNIPFTNNLLFSGQVLYGDGRLTAKNHQLVMQGDCNLVLYGGKYGWQSNTHGNGEHCFLRLNHKGELIIKDDDFKTIWSSRSSSKQGEYVLILQDDGFGVIYGPAIFETSSKRSIAAS
- glycan array binding signal (z-score) [30]: -0.227
- glycan array binding signal (z-score) [31]: -0.197
- glycan array binding signal (z-score) [32]: 3.91
- glycan array binding signal (z-score) [33]: 0.224
- glycan array binding signal (z-score) [34]: 3.8
- glycan array binding signal (z-score) [35]: 6.15
- glycan array binding signal (z-score) [36]: 3.54
- glycan array binding signal (z-score) [37]: -0.103
- glycan array binding signal (z-score) [38]: -0.033
- glycan array binding signal (z-score) [39]: -0.207
- glycan array binding signal (z-score) [40]: -0.284
- glycan array binding signal (z-score) [41]: -0.111

Source: the supplement of paper PMC8728848
